Compound activity deposited in PubChem BioAssay by National Center for Advancing Translational Sciences (NCATS).
A selection: hits, their analogues and other compounds. The true share with any hit is near 2.9%.
KDM5B inhibitor: KDM5B demethylase inhibition; Q9UGL1; KDM5B demethylase, FDH-coupled NADH fluorescence (FDH is formaldehyde dehydrogenase); Potency, µM (series often up to 57.7 µM), most hits filed as inhibitors; hit rate 2.6% among 220,000; AID 1347165; note: potency is the fitted concentration of half-maximal effect; 0% is about no effect; nearly all actives have a fitted effect of over 70% in size
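Coupled FDH/NAD⁺ fluorescence readout. KDM5BΔAP 200 nM final; compound titration, 10 min RT preincubation; substrate mix 12.5 µM H3K4me3, 25 µM 2-OG, 50 µM Fe(II), 100 µM ascorbate, 0.25 mM NAD⁺, 0.25 U/mL FDH; ΔRFU over 30 min.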
HEK293 viab: cell viability loss counter-screen; HEK-293-SNCA-luc viability, GF-AFC fluorescence, 24 h; Potency, µM (doses to about 57.1 µM), without a hit: at the highest dose activity change, negative = cytotoxicity, hits mostly cytotoxic; hit rate 0.12% among 150,000; AID 1671193;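 note: potency is the fitted concentration of half-maximal effect; 0% = DMSO-treated cells and -100% = medium-only wells without cells; nearly all actives have a fitted effect of over 30% in size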
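HEK-293-SNCA-luc cells (1500/well) plated 24 h, then exposed 24 h to a dilution series; GF-AFC added 30 min at 37C, fluorescence 405/540 nm; normalised to medium-only and DMSO wells, Hill fit.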
IP6K1 inh: IP6K1 kinase inhibition; Q92551; IP6K1 kinase, ADP-Glo luminescence, 2 h; stronger effect = lower value; activity change, % (series mostly up to about 58 µM); hit rate 0.81% among 140,000; in the data active = activity change below about -25%; note: % is set by controls: 0 for no effect and ±100 for the full control effect
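ADP-Glo luminescence measures ADP made by human IP6K1 during a 2 h RT reaction with ATP/IP6 (mix at 1.3 mM/130 uM); top library doses 57.5 and 19.1 uM final.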
SNCA expr inhib: reduces expression of the alpha-synuclein gene | HEK-293 SNCA-luciferase knock-in, luminescence, 24 h | AID 1671194 | hit rate 0.17% among 140,000 | Potency, µM (top dose mostly 57.2 µM), inactives show top-dose activity change, negative = inhibition, hits mostly inhibitors;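 note: potency is the fitted concentration of half-maximal effect; plate controls were DMSO cells for no effect and cell-free wells for full effect; nearly all actives have a fitted effect of over 45% in size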
Starred values were filed as active, the others as inactive; i = inactive; ? = inconclusive; . = no result given; [ ] = dose if it differs, or a comment. Unless noted, calls come from the whole dose curve; as a rule, active = well fitted curve in the direction sought with a large enough effect; inconclusive = small, poorly fitted or top-dose-only effect, or another doubt; inactive = no such curve, though single readings can be large; an effect the other way counts as inactive or inconclusive.

SMILES	KDM5B inhibitor	HEK293 viab	IP6K1 inh	SNCA expr inhib
O=S1(=O)NCC2(CCN(Cc3ccoc3)CC2)Oc2ncccc21	50.1µM*	-1.3%	1.5	-10.7%
CC(C)CCNC(=O)CCC1CCCN(S(=O)(=O)c2cccc(F)c2)C1 (stereo not drawn)	.	0.6%	0.3	-1.3%
COc1cccc(OC)c1OC(=O)c1ccc(C#N)cc1	i	.	.	.
COc1ccc(-n2cc(CN3CCCC(CO)C3)c(-c3cccc(F)c3)n2)cc1 (stereo not drawn)	35.5µM*	-10.2%	-6.0	-23.5%
Cc1ccc(C(=O)COC(=O)c2ccccc2O)s1	i	.	.	.
CC(C)c1noc(-c2ccn3c(CNC(=O)Cc4ccc(F)cc4)nnc3c2)n1	i	-17.3%	-2.3	2.6%
Oc1cccc(-c2cc(C3=CCOCC3)c3cncn3c2)c1	?	3.2%[87.6 µM]	-6.3	-15.4%[87.6 µM]
Cc1nc(CCC(=O)NCc2ccc3[nH]c(-c4ccccc4F)c(C)c3c2)n[nH]1	25.1µM*	-5.9%	18.4	113.6%
c1cc(-c2noc([C@@H]3CCCN3Cc3ncc[nH]3)n2)cc(N2CCOCC2)n1	31.6µM*	5.1%[87.6 µM]	13.4	0.0%[87.6 µM]
Cc1ccc2nc(C)c(C(=O)N(C)CCOc3ccc(F)cc3)cc2c1	i	.	.	.
COc1ccc(C(=O)NC(C)c2nncn2C)cc1OC1CCN(C(C)=O)CC1 (stereo not drawn)	i	-1.3%	-8.9	-22.9%
O=C(NCc1ccoc1)c1ccc2nc(-c3ccc(F)cc3)cn2c1	25.1µM*	-2.1%	-5.7	46.2%
CC(C)c1nc(-c2ccc(OC3CCN(C(=O)Cc4cccc(F)c4)C3)cc2)no1 (stereo not drawn)	.	-6.7%	-0.6	-18.6%
O=C(N[C@H]1CO[C@H]2[C@@H]1OC[C@@H]2Nc1nccc(-c2cccc(F)c2)n1)c1cccs1	35.5µM*	4.2%[87.6 µM]	-13.5	12.4%[87.6 µM]
COc1ccc(CNC(=O)C[C@@H]2c3nc(NC(=O)c4cccs4)sc3C[C@@H]3[C@](C)(CO)[C@H](O)CC[C@]32C)cc1	25.1µM*	-6.1%	-8.8	-19.3%
Cc1cc(C)c(CNC(=O)c2cc(-c3ccccc3F)cc3c2OCCN3C(C)C)c(=O)[nH]1	31.6µM*	-26.5%	-14.2	?
Cc1ccccc1C(=O)NCc1ccnc2[nH]ccc12	?	15.5%[87.6 µM]	8.3	21.5%[87.6 µM]
Cn1cc(-c2cnc(Nc3ccc(F)c(Cl)c3)c3c2CCO3)cn1	31.6µM*	-3.1%[87.6 µM]	-9.1	3.5%[87.6 µM]
CC(C)C[C@@H]1N[C@H](C(=O)NCCN(C)C)Cc2cn(CC3CC3)c3cccc1c23	28.2µM*	?	11.8	-42.6%[87.6 µM]
COc1cccc(-c2ccc(C(=O)O)cc2)c1	112µM*	-3.6%[87.6 µM]	-19.9	42.3%[87.6 µM]
O=C(Cn1c(=O)oc2ccccc21)NCC1Cn2cccc2CN1Cc1ccccc1 (stereo not drawn)	.	0.0%	-0.7	0.2%
CN(C)c1ccc(-c2nnnn2[C@H]2CO[C@H]3[C@@H]2OC[C@H]3OC(=O)Nc2cccc(C#N)c2)cc1	35.5µM*	-1.1%	25.3	4.2%
COc1ccc(Cl)cc1-c1ccc2c(c1)C(=O)N1CCN(C(=O)c3ccc(N(C)C)cc3)C[C@@H]1C(=O)N2	31.6µM*	?	0.0	?
COc1ccc(-c2ccnc(N[C@H]3CO[C@H]4[C@@H]3OC[C@@H]4NS(=O)(=O)c3ccc(C)cc3)n2)cc1	i	-1.8%	-1.7	-4.9%
CCNC(=O)Nc1ccc2c(c1)CN(Cc1ccccc1OC)C(=O)C(C)O2 (stereo not drawn)	28.2µM*	12.5%	0.8	-10.8%
SMILES	KDM5B inhibitor	HEK293 viab	IP6K1 inh	SNCA expr inhib
Cc1cc(C)n(-c2nc3c(c(=O)n(CC(N)=O)c(=O)n3C)n2CCc2ccccc2)n1	i	.	.	.
Cc1ccc(CN2CC(C(=O)N3CCc4c(nc5cc(-c6ccccc6)[nH]n5c4=O)C3)CC2=O)cc1 (stereo not drawn)	22.4µM*	-1.2%	1.7	-14.3%
N#CCCn1c(=O)c2c(ncn2C2CCCC2)n(Cc2ccccc2)c1=O	i	.	.	.
O=C(CCc1nc2ccccc2[nH]1)N1C[C@@H](CO)[C@H](c2ccncc2)C1	i	-5.9%	-12.3	10.1%
CCn1c(=O)c2ccnn2c2ccc(C(=O)NCCc3cccnc3)cc21	31.6µM*	2.3%	2.3	-6.6%
Cc1ccc(SC(C)C(=O)NC(C)(C#N)C(C)C)cc1C (stereo not drawn)	i	.	.	.
COc1ccc(OC2CCN(C(C)=O)CC2)c(C(=O)NC(C)c2cn(C)nc2C)c1 (stereo not drawn)	31.6µM*	-20.4%	24.3	-0.7%
C=CCNC(=O)c1ccc(N2CC3CC(C2)[C@H]2CCCC(=O)N2C3)nc1 (stereo partly drawn)	25.1µM*	?	12.2	0.0%
CCC1(O)CCC12CCN(C(=O)c1ccc(OC)nc1)CC2 (stereo not drawn)	.	-11.0%	25.6	-29.8%
Cc1ccc2c(C(=O)N3CCOCC3)cc(NC(=O)C(C)C)cc2n1	22.4µM*	6.3%	16.4	3.9%
COc1cc2c(cc1OC)C(C[C@H]1CN(C(=O)c3cccn3C)CC[C@H]1CC(=O)O)=NCC2	31.6µM*	7.7%	1.9	-27.2%
CCCCN(CC)C(=O)c1ccc2nc(C)c(C)nc2c1	i	.	.	.
CC(C)C[C@@H](C=O)NC(=O)[C@H](CC(C)C)NC(=O)[C@H](CC(C)C)NC(=O)OCc1ccccc1	.	?	.	0.607µM*
O=[S+]1([O-])NCC2(CCCN(Cc3cccc(C(F)(F)F)c3)C2)Oc2ncccc21 (stereo not drawn)	i	-2.9%	-1.6	-16.3%
CN1c2cc(C(=O)N3CCOCC3)ccc2OCC1CC(=O)NC(C)(C)C (stereo not drawn)	i	-6.1%	8.0	2.6%
COc1ccc2[nH]c3c(c2c1)CCNC31CCN(C(C)C)CC1	22.4µM*	7.0%[12.5 µM]	8.8	1.6%
CC(C)C(=O)NC1CCCN(c2ccc3nnc(-c4ccccc4)n3n2)C1 (stereo not drawn)	.	.	-1.3	.
CSc1ccc(-c2nc3c([nH]2)CC(C)(C)CNC3=O)cc1	28.2µM*	-20.4%	-3.0	28.5%
N#Cc1cccc(NC(=O)O[C@@H]2CO[C@H]3[C@@H]2OC[C@@H]3Nc2nccc(-c3cccc(F)c3)n2)c1	6.31µM*	?	2.2	?
Cc1cc(C)c2[nH]c(C(=O)NCc3ccc(C(=O)N(C)C)o3)c(C)c2c1	?	13.4%	11.6	1.7%
CCOCC1(C)COc2ccc(C(=O)Nc3ccccn3)cc2N1 (stereo not drawn)	31.6µM*	1.3%[87.6 µM]	-4.2	35.4%[87.6 µM]
O=C(c1ccccc1Cl)N1CCCN(CCn2nc3n(c2=O)CCCC3)CC1	.	.	-2.6	.
CCNc1cc(N2CCC(CCC(=O)NCc3ccc(OC)cc3)CC2)ncn1	i	1.1%	24.1	?
Cn1cc(-c2cnc3[nH]cc(CC(=O)Nc4cccnc4)c3c2)cn1	39.8µM*	-17.9%[87.6 µM]	-12.7	-3.3%[87.6 µM]
O=C(COc1ccccc1)N[C@H]1CO[C@H]2[C@@H]1OC[C@@H]2Nc1nccc(-c2cccs2)n1	28.2µM*	0.3%	-4.7	7.4%
